In PubChem BioAssay (NCI) one finds growth data, which are given here for eight molecules.

SMILES strings stand for the structures. Compounds without any hit were thinned out: in the full panel of roughly 83,000, 20% have a hit.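 Percent growth is the endpoint: 0 to 100 indicates growth inhibition (40 means 60% inhibition), 0 means no net growth, and negative values indicate cell death.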 A number with no mark means an inactive call. The source made the active and inactive calls. How the source made its calls: active means growth percent below 10; inactive means the rest.

What all share (experiment): NCI-60 one-dose screen, 48 h (100 = growth as untreated, 0 = no growth, -100 = all killed)
The test system of experiment [1] is K-562 leukemia. To be noted: 10 µM unless noted.
Experiment [2] deals with MALME-3M melanoma. To be noted: 10 µM unless noted.
For experiment [3], the system named is MDA-MB-231 breast. The settings on record: 10 µM unless noted.
For experiment [4], the system named is RXF 393 renal. The settings on record: 10 µM unless noted.
Experiment [5] concerns SF-268 CNS. The settings on record: 10 µM unless noted.
For experiment [6], the system named is SF-295 CNS. To be noted: 10 µM unless noted.
Experiment [7] concerns SF-539 CNS. The settings on record: 10 µM unless noted.
For experiment [8], the system named is UACC-257 melanoma. The settings on record: 10 µM unless noted.
Experiment [9] deals with M14 melanoma. The settings on record: 10 µM unless noted.
Experiment [10] concerns HCT-15 colon. To be noted: 10 µM unless noted.
The test system of experiment [11] is HT29 colon. The settings on record: 10 µM unless noted.
The test system of experiment [12] is SNB-75 CNS. The settings on record: 10 µM unless noted.
The subject of experiment [13] is SNB-19 CNS. To be noted: 10 µM unless noted.
Experiment [14] concerns U251 CNS. To be noted: 10 µM unless noted.
Experiment [15] has as its system PC-3 prostate. The settings on record: 10 µM unless noted.
Experiment [16] concerns SK-MEL-5 melanoma. To be noted: 10 µM unless noted.
For experiment [17], the system named is UACC-62 melanoma. To be noted: 10 µM unless noted.
The test system of experiment [18] is LOX IMVI melanoma. The settings on record: 10 µM unless noted.
For experiment [19], the system named is SK-MEL-28 melanoma. To be noted: 10 µM.
In experiment [20] the test system is SK-MEL-2 melanoma. To be noted: 10 µM unless noted.

Consider `Clc1ccc(COc2ccc(Nc3ncnc4onc(-c5ccccc5)c34)cc2)cc1`, for which the growth in experiment [1] was 89.9%; in [2] it was 92.7%; in experiment [3], 76.5%; in [4], 95.5%; in experiment [5], 89.2%; in experiment [6], 93.7%. Moreover, the growth in experiment [7] was 97%; in experiment [8], 85.6%; in [9], 76%; in [10] it was 84.2%; in [11], 92.2%; in experiment [12], 67.8%. The growth in [13] was 91.6%; in experiment [14], 94%; in experiment [15], 67%; in [16], 83%; in experiment [17] it was 64.2%; in experiment [18], 86.7%. Further, the results for the growth in [19] and in experiment [20] were 92.1% and 101%, respectively.
For the molecule `CCN1C(=O)N(CC)C2C1NN=c1s/c(=C3\C(=O)N(C(C)C)c4ccccc43)c(=O)n12` (stereo not given), the growth in experiment [1] is 7.46% (active); in experiment [2] it was 64.6%; in [3], 11.3%; in [4], 35.5%; in [5], 25.2%; in experiment [6] it was 5.01% (active). In addition, the growth is -13.2% (active) in experiment [7]; 57.1% in experiment [8]; 18.9% in experiment [9]; 12.4% in [10]; 2.15% (active) in experiment [11]; 41.2% in experiment [12]. In addition, the growth in [13] is 31.3%; in experiment [14], 20.6%; in experiment [15] it was 25.8%; in experiment [16], 2.79% (active); in experiment [17], 16.9%; in [18] it was 20.7%. In addition, the growth in experiment [19] is 57.4%; in experiment [20], 23.8%.
With `COc1cc2cc3c(=O)n4c(cc5cc(OC)ncc54)c(=O)n3c2cn1`, the growth is 102% in experiment [1]; 93.1% in [2]; 109% in [3]; 106% in experiment [4]; 102% in experiment [5]; 87.7% in experiment [6]. Also, the growth in experiment [7] was 106%; in experiment [8], 110%; in [9] it was 105%; in experiment [10], 106%; in experiment [11], 111%; in experiment [12] it was 94.2%. The growth in experiment [13] was 105%; in [14], 104%; in experiment [15], 97.2%; in [16], 109%; in experiment [17], 111%; in [18] it was 100%. In addition, the values for the growth in experiment [19] and in experiment [20] were 106% and 98%, respectively.
`COc1cc(/C=C/C(=O)c2ccc(Nc3nc(NCCO)nc(N4CCOCC4)n3)cc2)cc(OC)c1OC`: the growth in experiment [1] is 10.7%; in [2], 40%; in experiment [3] it was 32.9%; in experiment [4], 6.75% (active); in [5], 17.5%; in [6], 66.6%. Further, the growth in experiment [7] is -5.44% (active); in experiment [8], 48.8%; in experiment [9] it was 26.8%; in experiment [10], 2.16% (active); in experiment [11], 5.79% (active); in experiment [12], 10.4%. Moreover, the growth in experiment [13] is 30.5%; in [14], 14.6%; in experiment [15], 31%; in experiment [16] it was 10.5%; in experiment [17], -31.7% (active); in experiment [18] it was 11.1%. Moreover, the growth was 48.4% in [19] and 50.6% in experiment [20].
`Cn1c(=O)n(C)c2cc(CNCCNc3ccnc4cc(Cl)ccc34)ccc21`: the growth was 5.18% (active) in experiment [1]; 43.6% in [2]; 62.5% in experiment [3]; 52.1% in [4]; 97.9% in experiment [5]; -69.4% (active) in experiment [6]. Further, the growth in [7] was 58.9%; in experiment [8], -61.8% (active); in experiment [9], -52.8% (active); in [10], 9.62% (active); in experiment [11], 6.95% (active); in experiment [12] it was 69.6%. The growth was 89% in [13]; 51.5% in [14]; 64.2% in [15]; 72.3% in experiment [16]; -46.8% (active) in experiment [17]; 9.85% (active) in [18]. The growth in experiment [19] was -36.1% (active); in [20], 65.7%.
Take `O=C1c2ccc3c4c(ccc(c24)C(=O)N1CCCCO)C(=O)N(CCCCO)C3=O`: the growth is 4.34% (active) in experiment [1]; -7.29% (active) in experiment [2]; 64.6% in experiment [3]; 15.1% in experiment [4]; 81.3% in experiment [5]; 46.8% in experiment [6]. The growth in [7] is 68.3%; in [8], -61% (active); in experiment [9], 23.2%; in experiment [10], 48.5%; in experiment [11] it was 10.9%; in experiment [12], 54.2%. The growth in [13] is 91.4%; in [14], 72.3%; in experiment [15] it was 63%; in experiment [16], 78.4%; in experiment [17], 79.6%; in experiment [18], 59.9%. For the same molecule, the growth in experiment [19] was 15.6%; in experiment [20], 58.1%.
For the molecule `Oc1[nH]c2ccccc2c1N=Nc1nnc2n1N=C(c1ccccc1)CS2`, the growth is 77.7% in [1]; 103% in experiment [2]; 88.6% in experiment [3]; 82.4% in [4]; 69.1% in [5]; 99.9% in experiment [6]. The growth in experiment [7] was 82.6%; in experiment [8], 79.6%; in experiment [9], 99.1%; in [10] it was 105%; in experiment [11] it was 72.5%; in experiment [12] it was 65.1%. For the same molecule, the growth in experiment [13] is 83.6%; in experiment [14], 50.4%; in [15], 81%; in experiment [16], 95.6%; in [17], 99.8%; in experiment [18], 93.4%. The values for the growth in [19] and in experiment [20] were 97% and 87.6%, respectively.
With `COc1cc(C2CC(c3ccc(Nc4nc(NCCO)nc(N5CCOCC5)n4)cc3)=NN2c2cc(Cl)cc(Cl)c2)cc(OC)c1OC` (stereo not given), the growth was 21.9% in experiment [1]; 77.6% in experiment [2]; 49.2% in experiment [3]; 5.08% (active) in [4]; 49.4% in [5]; 50.1% in experiment [6]. Besides, the growth is 41.4% in experiment [7]; 80.2% in experiment [8]; 64.9% in experiment [9]; 31.5% in experiment [10]; 33.6% in experiment [11]; 28.2% in experiment [12]. The growth in experiment [13] is 72.6%; in experiment [14], 47.7%; in experiment [15], 34.1%; in experiment [16], 60.1%; in experiment [17] it was 48.6%; in [18] it was 30.9%. Besides, the growth in [19] is 72.8%; in [20], 94.7%.
